# Laboratory results: PubChem BioAssay (Tox21)
# Inconclusive results are not listed. A call without a number means that no potency is given here. Unmarked numbers belong to inactive results. Active and inactive are the calls of the source. Unless noted, calls come from the whole dose curve; as a rule, active = well fitted curve in the direction sought with a large enough effect in the repeat runs; inconclusive = weak or mixed curves; inactive = no such curve, though single readings can be large; an effect the other way counts as inactive or inconclusive.
# Legend:
# [1] = qHTS assay to identify aromatase inhibitors - cell viability counter screen (AID 743084);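 note: cells stimulated with testosterone during compound exposure; nearly all actives have a fitted effect of over 55% in size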
# [2] = molecular target: Aryl hydrocarbon receptor (Homo sapiens) (UniProt P35869); experiment: qHTS assay to identify small molecule that activate the aryl hydrocarbon receptor (AhR) signaling pathway (AID 743085); note: nearly all actives have a fitted effect of over 15% in size; note: potency is the fitted concentration of half-maximal effect;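 for activation: HG2L7.5c1 human HepG2 liver cells with stably integrated DRE-driven firefly reporter; series mostly up to about 70 µM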
# Sequence of Aryl hydrocarbon receptor (Homo sapiens) (P35869 whole entry, looked up): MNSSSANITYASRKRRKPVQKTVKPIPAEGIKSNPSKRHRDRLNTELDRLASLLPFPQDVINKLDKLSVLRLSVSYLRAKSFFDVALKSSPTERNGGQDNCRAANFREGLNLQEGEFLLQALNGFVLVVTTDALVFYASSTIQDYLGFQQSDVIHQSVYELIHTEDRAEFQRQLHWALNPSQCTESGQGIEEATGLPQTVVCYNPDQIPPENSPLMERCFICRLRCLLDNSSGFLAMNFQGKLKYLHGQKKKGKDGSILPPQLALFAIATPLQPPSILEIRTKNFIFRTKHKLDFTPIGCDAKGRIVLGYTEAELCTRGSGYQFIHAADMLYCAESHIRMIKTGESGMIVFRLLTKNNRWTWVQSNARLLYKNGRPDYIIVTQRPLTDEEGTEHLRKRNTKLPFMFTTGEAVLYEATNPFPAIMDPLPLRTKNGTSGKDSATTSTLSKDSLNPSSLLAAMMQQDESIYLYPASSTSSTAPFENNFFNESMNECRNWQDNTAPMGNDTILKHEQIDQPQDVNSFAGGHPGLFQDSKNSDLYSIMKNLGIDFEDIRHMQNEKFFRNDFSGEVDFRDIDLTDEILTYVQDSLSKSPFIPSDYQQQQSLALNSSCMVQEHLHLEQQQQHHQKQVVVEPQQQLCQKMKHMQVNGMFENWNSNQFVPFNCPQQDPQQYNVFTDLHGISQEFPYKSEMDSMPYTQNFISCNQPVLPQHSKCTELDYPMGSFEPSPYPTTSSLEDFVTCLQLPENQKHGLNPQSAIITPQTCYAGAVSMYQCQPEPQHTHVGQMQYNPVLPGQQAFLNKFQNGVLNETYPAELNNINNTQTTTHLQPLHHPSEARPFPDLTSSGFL
# Procedure, shortened: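 A multiplexed format paired cell viability (CellTiter-Fluor fluorescence) with AhR-dependent luciferase output (ONE-Glo luminescence) in the same wells of HepG2 DRE-luc cells after 24 h compound exposure at 37C.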
# [3] = qHTS assay to identify small molecule that activate the aryl hydrocarbon receptor (AhR) signaling pathway - cell viability counter screen (AID 743086);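 note: HepG2 liver cells carrying the AhR DRE luciferase reporter; series mostly up to about 70 µM; nearly all actives have a fitted effect of over 45% in size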
# Procedure, shortened: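 Cytotoxicity counter screen: CellTiter-Fluor signal (30 min, 37 C) in 4000 HepG2 cells/well carrying the DRE-luciferase reporter, following 24 h compound exposure at 37 C.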
# [4] = qHTS assay to identify small molecule antagonists of the peroxisome proliferator-activated receptor gamma (PPARg) signaling pathway - cell viability counter screen (AID 743194); note: nearly all actives have a fitted effect of over 55% in size
# Procedure, shortened: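 Viability was measured as CellTiter-Glo luminescence in GeneBLAzer PPARg UAS-bla HEK293H cells. These cells had been exposed 17 h at 37 C to compounds together with rosiglitazone at 50 nM final, with the beta-lactamase readout taken in the same wells.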
# [5] = qHTS assay for small molecule agonists of the antioxidant response element (ARE) signaling pathway (AID 743202; active = well fitted activation curve with a large enough effect in the signal ratio in the repeat runs, not every such curve was filed as active; the % refers to the signal ratio; note: potency is the fitted concentration of half-maximal effect)
# Procedure, shortened: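 Beta-lactamase reporter activity, read as fluorescence intensity, reflects ARE/Nrf2 pathway induction in HepG2 cells after 16 h compound exposure at 37 C; substrate loading was 2 h at room temperature.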
# [6] = qHTS assay for small molecule agonists of the antioxidant response element (ARE) signaling pathway - cell viability counter screen (AID 743203; calls by dose curve; note: nearly all actives have a fitted effect of over 55% in size)
# Procedure, shortened: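 Measured in the same wells as the beta-lactamase ARE reporter, this read-out is CellTiter-Glo luminescence from HepG2 ARE-bla cells given compounds for 16 hrs.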
# [7] = molecular target: Peroxisome proliferator-activated receptor gamma (Homo sapiens) (UniProt P37231); experiment: qHTS assay to identify small molecule agonists of the peroxisome proliferator-activated receptor gamma (PPARg) signaling pathway (AID 743094; active = well fitted activation curve with a large enough effect in the signal ratio in the repeat runs, not every such curve was filed as active; the % refers to the signal ratio)
# Sequence of Peroxisome proliferator-activated receptor gamma (Homo sapiens) (P37231 whole entry, looked up): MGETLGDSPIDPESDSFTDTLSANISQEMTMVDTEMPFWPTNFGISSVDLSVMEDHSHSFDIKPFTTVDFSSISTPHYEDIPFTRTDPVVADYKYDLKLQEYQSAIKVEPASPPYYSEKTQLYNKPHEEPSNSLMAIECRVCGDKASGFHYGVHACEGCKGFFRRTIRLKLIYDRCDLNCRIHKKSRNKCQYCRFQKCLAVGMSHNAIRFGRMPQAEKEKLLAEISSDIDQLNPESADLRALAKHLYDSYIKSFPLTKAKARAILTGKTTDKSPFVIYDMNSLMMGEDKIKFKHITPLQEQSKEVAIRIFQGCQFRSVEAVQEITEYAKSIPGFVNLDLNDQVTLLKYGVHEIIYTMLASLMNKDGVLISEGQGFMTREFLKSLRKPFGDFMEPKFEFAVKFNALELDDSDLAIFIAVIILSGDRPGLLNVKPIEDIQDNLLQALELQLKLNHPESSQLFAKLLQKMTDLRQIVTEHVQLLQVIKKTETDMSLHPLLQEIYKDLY
# Procedure, shortened: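 Cell-based bla reporter, HEK293H background, PPARg-driven UAS. Pre-incubation 5 h, 37C, 5% CO2. Compound 17 h, 37C. Substrate 1 h RT; fluorescence.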
# [8] = qHTS assay for small molecule activators of the heat shock response signaling pathway - cell viability counter screen (AID 743209); note: nearly all actives have a fitted effect of over 50% in size
# Procedure, shortened: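 Same-well multiplex: after 2.5 h room-temperature incubation with LiveBLAzer B/G substrate and fluorescence reading, CellTiter-Glo reagent was added to HSE-bla HeLa cells that had received compound for 5 h at 37 C; luminescence read after 30 min.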
# [9] = qHTS assay for small molecule activators of the heat shock response signaling pathway (AID 743210; active = well fitted activation curve with a large enough effect in the signal ratio in the repeat runs, with a control signal flat, not every such curve was filed as active; the % refers to the signal ratio;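 note: HeLa cells with beta-lactamase reporter driven by heat shock elements; series mostly up to about 63 µM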)
# Procedure, shortened: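 Fluorescence from a cleaved B/G FRET substrate (2.5 h, room temp) reports HSE-driven beta-lactamase in HeLa cells treated 5 h at 37 C with DMSO-dissolved compounds.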
# [10] = molecular target: Peroxisome proliferator-activated receptor gamma (Homo sapiens) (UniProt P37231); experiment: qHTS assay to identify small molecule antagonists of the peroxisome proliferator-activated receptor gamma (PPARg) signaling pathway (AID 743191; calls by dose curve; note: series mostly up to about 63 µM; nearly all actives have a fitted effect of over 30% in size)
# Procedure, shortened: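 Beta-lactamase reporter under UAS control in HEK293H PPARg-bla cells; compound treatment 17 h at 37C. Read-out: fluorescence intensity after 1 h room-temperature incubation with LiveBLAzer B/G FRET substrate.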
Compound,Potency [1],Potency [2],Potency [3],Potency [4],Potency [5],Potency [6],Potency [7],outcome [8],outcome [9],Potency [10]
Oc1ccc(CCNCCCCCCNCCc2ccccc2)cc1O,inactive,inactive,inactive,inactive,inactive,inactive,,,,
COC(=O)/C=C/C(C)=C\C=C\C(C)=C\C=C\C=C(C)\C=C\C=C(C)\C=C\C(=O)O,inactive,inactive,inactive,inactive,,inactive,inactive,inactive,inactive,
O=C(O)c1ccncc1,inactive,inactive,inactive,,inactive,inactive,inactive,inactive,inactive,
O=C(O)c1ccc(O)c(O)c1,inactive,inactive,inactive,inactive,,,inactive,,inactive,
c1ccc(CN(Cc2ccccc2)Cc2ccccc2)cc1,inactive,inactive,inactive,,,,inactive,inactive,inactive,
C=C[Si](OCC)(OCC)OCC,inactive,inactive,inactive,inactive,inactive,inactive,,,inactive,
O=c1[nH][nH]c2ccccc12,inactive,62.3 µM (active),inactive,inactive,inactive,inactive,,inactive,inactive,
CCOCCn1c(N2CCCN(C)CC2)nc2ccccc21,inactive,inactive,inactive,,inactive,inactive,,,inactive,
CC(=O)Oc1cccc2c1C(=O)c1c(OC(C)=O)cc(C(=O)O)cc1C2=O,inactive,inactive,inactive,inactive,15 µM (active),inactive,inactive,,inactive,
COc1ccc(/C=C/S(=O)(=O)NC(=O)c2ccc(C)cc2Cl)cc1,inactive,inactive,inactive,inactive,inactive,inactive,inactive,,inactive,
O=C(OCCCCCOC(=O)c1ccccc1)c1ccccc1,inactive,inactive,inactive,,,inactive,inactive,,inactive,
O=C(Cl)c1ccc(F)c(Cl)c1,inactive,inactive,inactive,inactive,inactive,inactive,,inactive,inactive,
Cc1c(Cl)cccc1Nc1ccccc1C(=O)O,inactive,inactive,inactive,inactive,,inactive,inactive,inactive,inactive,
C=CCCC,inactive,inactive,inactive,inactive,inactive,inactive,,inactive,inactive,
CCCCCCCCCCCCCCCCN,inactive,inactive,inactive,,inactive,inactive,inactive,inactive,inactive,
COc1ccc(C(=O)Nc2ccccc2)cc1[N+](=O)[O-],inactive,30.9 µM (active),inactive,inactive,,,inactive,inactive,inactive,
CCOC(C)OCC,inactive,inactive,inactive,inactive,,inactive,,inactive,,
CCCCCCC/C=C/C=O,inactive,inactive,inactive,,,inactive,inactive,inactive,inactive,
CC1(C)[C@@H]2CC[C@]3(C2)[C@@H]1C(=O)CCC3(C)C,inactive,inactive,inactive,inactive,inactive,inactive,,,inactive,
C=CC(C)(O)CC/C=C(/C)CCC=C(C)C (centres undefined),inactive,inactive,inactive,inactive,,inactive,inactive,inactive,inactive,
CCCC1CCCC(=O)O1 (centres undefined),inactive,inactive,inactive,inactive,inactive,inactive,,inactive,inactive,inactive
Clc1cccc(C(c2ccc3nc[nH]c3c2)n2ccnc2)c1 (centres undefined),inactive,2.66 µM (active),inactive,inactive,inactive,inactive,inactive,,inactive,
CC(C)(C)N,inactive,inactive,inactive,inactive,,inactive,inactive,inactive,inactive,
O=P(c1ccccc1)(c1ccccc1)c1ccccc1,inactive,,inactive,inactive,,inactive,inactive,inactive,inactive,inactive
O=C(O)CNc1ccccc1,inactive,,inactive,inactive,inactive,inactive,inactive,inactive,inactive,inactive
Sc1nc(S)nc(S)n1,inactive,inactive,,inactive,,inactive,,inactive,inactive,
CCN(CCCCOC(=O)c1ccc(OC)c(OC)c1)C(C)Cc1ccc(OC)cc1 (centres undefined),inactive,,inactive,inactive,inactive,inactive,inactive,inactive,inactive,inactive
CCCCCCCCCCCCSC#N,inactive,,inactive,inactive,inactive,inactive,inactive,,,inactive
CCC(C)CCCC(C)(C)O (centres undefined),inactive,,inactive,inactive,inactive,,inactive,inactive,inactive,inactive
Nc1ccc(-c2ccc(F)cc2)cc1,inactive,,inactive,inactive,,inactive,inactive,inactive,inactive,inactive
